Assay outcomes deposited in PubChem by National Center for Advancing Translational Sciences (NCATS).
Many of the other results were omitted from the sample, so hits are more common in it than they were.
p53ts 39C tox = kills p53ts cells at the nonpermissive temperature; H1299-p53A138V viability at 39C, ATP luminescence, 24 h; Potency, µM (titrated, usually from 46.1 µM), without a hit: at the top dose activity change, negative = cell killing, most hits filed as cytotoxic; actives 1.5% (n = 130,000); note: potency is the fitted concentration of half-maximal effect; % is set by controls: 0 for no effect and ±100 for the full control effect; nearly all actives have a fitted effect of over 55% in size
FLuc inh = blocks Photinus pyralis firefly luciferase activity; P08659; purified firefly luciferase, luminescence, 8 min; Potency, µM (doses to about 57.1 µM), for the others: at the highest dose activity change, negative = inhibition, hits mostly inhibitors; actives 2.2% (n = 72,000); note: potency is the fitted concentration of half-maximal effect; % is set by controls: 0 for no effect and ±100 for the full control effect; nearly all actives have a fitted effect of over 40% in size
Target sequence (P08659 whole entry, looked up): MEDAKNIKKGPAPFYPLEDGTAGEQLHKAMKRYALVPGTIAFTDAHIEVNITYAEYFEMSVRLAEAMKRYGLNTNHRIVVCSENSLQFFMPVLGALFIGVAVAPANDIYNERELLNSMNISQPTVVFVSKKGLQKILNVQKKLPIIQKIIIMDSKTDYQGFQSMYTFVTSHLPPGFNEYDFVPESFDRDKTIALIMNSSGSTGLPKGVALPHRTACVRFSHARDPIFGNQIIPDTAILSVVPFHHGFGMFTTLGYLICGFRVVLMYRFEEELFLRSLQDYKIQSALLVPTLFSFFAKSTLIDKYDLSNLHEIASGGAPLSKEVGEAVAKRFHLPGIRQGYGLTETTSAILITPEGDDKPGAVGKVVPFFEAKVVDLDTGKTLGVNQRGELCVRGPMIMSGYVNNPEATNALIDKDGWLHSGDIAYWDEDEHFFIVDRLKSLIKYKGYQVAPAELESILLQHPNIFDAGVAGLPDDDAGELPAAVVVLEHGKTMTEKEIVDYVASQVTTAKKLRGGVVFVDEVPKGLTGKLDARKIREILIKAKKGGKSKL
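Compounds were tested as concentration series (qHTS) against purified P. pyralis luciferase with luciferin and 10 uM ATP in 50 mM imidazole pH 7.2, 50 mM KCl, 7 mM MgCl2, 0.01% Tween 20, 0.05% BSA. Luminescence was read after 8 min at ambient temperature.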
p53ts 32C tox = cytotoxicity in p53ts cells at permissive temperature | H1299-p53A138V at 32C, ATP luminescence viability, 24 h | AID 924 | Potency, µM (titrated, usually from 46.1 µM), without a hit: at the top dose activity change, negative = cytotoxicity, hits mostly cytotoxic | actives 0.93% (n = 130,000);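 note: potency is the fitted concentration of half-maximal effect; 0% = DMSO and -100% = full killing by reference compound; nearly all actives have a fitted effect of over 55% in size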
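H1299-p53 A138V cells (temperature-sensitive p53) exposed 24 h to up to 46 uM compound at 32C, where p53 is wild-type in conformation. Viability read as ATP luminescence and normalised to DMSO and 100 uM tamoxifen. AC50 fitted with the Hill equation.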
IMPase inh = IMPase inhibition in cells | 120,000 tested, under 10 active | CHO-M1 cells, IP1 accumulation, HTRF TR-FRET ratio | inhibition (IP1 accumulation), % at 46.1 µM | P97697; active = well fitted curve in the direction sought with a large enough effect in the signal ratio, not every such curve was filed as active; inconclusive = small, poorly fitted or top-dose-only effect, or a change in a side signal; inactive = no such curve, though single readings can be large or run the other way; the % refers to the signal ratio;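 note: cells stimulated with carbachol in lithium chloride buffer; plate controls were DMSO basal wells for no effect and reference inhibitor wells for full effect; higher means more IMPase inhibition seen as more IP1 and lower FRET ratio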
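Carbachol-driven Gq signalling in CHO-M1 cells (2000/well) generates IP1. Compounds that block IMPase raise IP1 and so reduce the FRET signal from Eu-anti-IP1 and d2-IP1 after a 10 min room-temperature lysis.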
IkB sig inh = suppresses IkB signaling in ABC-DLBCL reporter cells | ABC-DLBCL IkBa-CBG/CBR dual luciferase ratio, 4 h; response scale: scaled: untreated 0%, proteasome inhibitor 100% | Potency, µM (top dose mostly 57.1 µM), without a hit: top-dose IkBa stabilization activation | actives 0.04% (n = 110,000) | AID 445; active = well fitted curve in the direction sought with a large enough effect in the signal ratio, not every such curve was filed as active; inconclusive = small, poorly fitted or top-dose-only effect, or a change in a side signal; the % refers to the signal ratio;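 note: potency is the fitted concentration of half-maximal effect; the direction sought is a rising ratio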
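Luminescence ratio of IκBα-fused green versus native red beetle luciferase in OCI-Ly3 cells, 4 h post-doxycycline with compound; red signal alone, scaled from basal (0%) to zero light (-100%), flagged nonspecific or cytotoxic effects.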
Imprint erasure = genomic imprint erasure induction; actives 0.02% (n = 110,000); mouse ES Peg3-LacZ reporter, beta-gal luminescence, 40 h; Potency, µM (titrated, usually from 60.7 µM), without a hit: top-dose activity change, positive = activation, hits mostly activators; note: potency is the fitted concentration of half-maximal effect
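Gelatin-coated wells received 300 freshly trypsinized female ES cells with a Peg3LacZ-Neo reporter on the maternal allele, then incubated 40 hours at 37C. BetaGlo was added for 5 minutes at room temperature before a single luminescence read.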
An asterisk follows results filed as active; ? = inconclusive; . = no result given; [ ] = dose if it differs, or a comment. Unless noted, calls come from the whole dose curve; as a rule, active = well fitted curve in the direction sought with a large enough effect; inconclusive = small, poorly fitted or top-dose-only effect, or another doubt; inactive = no such curve, though single readings can be large; an effect the other way counts as inactive or inconclusive.

SMILES	p53ts 39C tox	FLuc inh	p53ts 32C tox	IMPase inh	IkB sig inh	Imprint erasure
Cc1ccc(CCNC(=O)c2ccc3c(c2)nc2n3CCOC2)cc1	-17%	.	-10%	.	0%	12%[10.9 µM]
CC(=O)O[C@H]1CC[C@@]2(C)[C@@H](CC[C@H]3[C@H]2CC(=O)[C@@]2(C)[C@@H]3C[C@H]3CC(C)=CC(=O)[C@H]32)C1	20%[9.22 µM]	3%[11.4 µM]	4%[9.22 µM]	.	1%[11.4 µM]	-8%[10.9 µM]
CCN(CC)CCCCNC(=O)c1ccc(Cc2nc3ccccc3[nH]2)cc1	6%	.	-1%	.	.	.
Cc1cccc(C(=O)N2c3ncnn3C3(CCCCC3)[C@@H]3CCCC[C@@H]32)c1	13µM*	.	-4%	.	-1%	-9%[10.9 µM]
O=C1c2[nH]nc(-c3ccccc3O)c2C(c2ccc(F)cc2)N1Cc1ccco1 (stereo unspecified)	18%	9%	27%	-1	?	-7%
O=C(Nc1ccccc1F)c1ccc2c(Cl)c3c(nc2c1)CCC3	1.6µM*	.	1.3µM*	.	?	-73%[10.9 µM]
O=C(Nc1ccc2c(c1)N(C1CCCC1)C(=O)c1ccccc1S2)c1ccccc1F	-18%	.	?	.	-2%	-17%[10.9 µM]
CCN(CCCNC(=O)c1cc2c(=O)[nH]c3ccc(C)cc3c2s1)Cc1ccccc1	13µM*	.	13µM*	.	?	-23%[10.9 µM]
Cc1nc2ccc(NC(=O)Cc3ccc4c(c3)OCCO4)cc2s1	0%	.	.	0	.	.
CNc1nc(-c2ccc([N+](=O)[O-])cc2)cs1	.	.	.	-3	.	.
COc1ccc(CNC(=O)c2cc3cccc4c3n2CC(C)S4)cc1OC (stereo unspecified)	-16%	.	9%	.	?	?
CCCSc1nnc(Cc2cc(=O)[nH]c(=O)[nH]2)n1-c1cc(C)ccc1C	4%	2%	-18%	?	0%	10µM*
COc1cc(OC)c2c(c1)OC(=O)CC2c1ccccc1OC (stereo unspecified)	.	.	.	.	.	-10%
O=C(COc1ccc(Cl)cc1Cl)Nc1ccccn1	0.63µM*	0.079µM*	0.4µM*	-4	?	-97%
COc1cc(C(=O)O)ccc1OCC(=O)N1CCOCC1	-3%	1%	-1%	-1	0%	-62%
O=c1c(CCc2ccccc2)nc2cnc(N3CCNCC3)nc2n1Cc1ccc(F)cc1	13µM*	1%[11.4 µM]	2%	.	-3%[11.4 µM]	.
O=C(Nc1ccc2nsnc2c1)c1ccc2c(c1)OCO2	?	3.2µM*	?	-7	?	-74%
Cc1nc(N)sc1-c1csc(NCc2ccccc2)n1	.	.	.	8	.	.
O=C(O)c1ccc2cc(-c3ccc(O)c(C45CC6CC(CC(C6)C4)C5)c3)ccc2c1	?	.	20µM*	.	.	-27%
O=C(c1ccccc1)c1ccc(OCC(O)CNC2CCCc3ccccc32)cc1 (stereo unspecified)	-17%	.	.	10	.	.
CC[C@@H]1OC(=O)[C@@H](C)[C@H](O[C@@H]2C[C@@](C)(OC)[C@@H](O)[C@H](C)O2)[C@H](C)[C@H](O[C@@H]2O[C@@H](C)C[C@@H](N(C)C)[C@H]2O)[C@@](C)(O)C[C@H](C)C(=O)[C@@H](C)[C@H](O)[C@@]1(C)O	.	0%[11.4 µM]	.	.	2%[11.4 µM]	.
N#CC(Cc1ccc(O)c(O)c1)C(=O)N1CCc2ccccc21 (stereo unspecified)	.	.	.	.	.	-26%
CN(C(=O)c1ccco1)c1nc2c(s1)CCCC2	.	.	.	-3	.	.
CCc1ccc2oc(C(=O)Nc3nc(-c4ccc(F)cc4)ns3)c(C)c2c1	-15%	.	-13%	.	?	-10%[10.9 µM]
CC[C@@H]1[C@H]2CCCCN3[C@@H]2[C@@H](C[C@H]3[C@@H]2C[C@H](C)C(=O)O2)[C@@H]2[C@H]1OC(=O)[C@H]2C	.	0%[11.4 µM]	.	.	2%[11.4 µM]	.
Cc1cc(C(=O)Nc2ccc3c(c2)OCO3)cs1	10µM*	16µM*	13µM*	9	0%	-71%
CC(=O)Oc1ccc2c(c1)CCC1C2CC[C@]2(C)C(=O)CCC12 (stereo partly specified)	-24%	.	-2%	.	.	-8%
